Bioassay records: PubChem, several laboratories
Compounds with a hit are over-represented: about 4.2% of the library has one in this group of screens.
Mtb betalactam: beta-lactam sensitization of Mtb H37Rv. M. tuberculosis H37Rv growth with meropenem, percent inhibition. inhibition, % at 25 µM. 330,000 tested, 0.27% active. AID 434955; call rule not given here;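 note: growth measured after seven days incubation then overnight dye step; 0% = bacteria only wells and 100% = bacteria with antibiotic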
Mtb FBA inh: Mtb fructose-bisphosphate aldolase inhibition. P9WQA3. purified M. tuberculosis FBA, fluorescence read-out. inhibition, % at 1 µM. 360,000 tested, 2.3% active. AID 588726; in the data active = inhibition above about 27%;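 note: 0% = vehicle and 100% = reference inhibitor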
Target sequence (P9WQA3 whole entry, looked up): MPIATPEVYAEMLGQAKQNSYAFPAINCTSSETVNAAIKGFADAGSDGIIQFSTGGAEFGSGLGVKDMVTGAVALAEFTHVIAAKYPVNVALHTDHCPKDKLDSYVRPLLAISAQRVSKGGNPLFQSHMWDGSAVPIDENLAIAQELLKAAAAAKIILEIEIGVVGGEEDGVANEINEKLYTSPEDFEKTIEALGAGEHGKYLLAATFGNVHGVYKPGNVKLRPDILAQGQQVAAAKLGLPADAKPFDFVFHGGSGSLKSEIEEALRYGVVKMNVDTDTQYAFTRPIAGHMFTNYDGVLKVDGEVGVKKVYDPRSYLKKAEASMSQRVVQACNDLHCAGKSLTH
CCHFV vOTU inh: CCHFV vOTU protease inhibition; Pep-AMC fluorescence; inhibition, % at 11.5 µM; 370,000 tested, 0.55% active; AID 651958; note: 0% = vehicle wells with enzyme and 100% = no enzyme wells
GDH-TPI inh: inhibits GDH-TPI coupling enzymes, artifact for Mtb FBA screen | AID 588335 | GDH-TPI coupled enzyme counterscreen, NADH absorbance | inhibition, % at 4.8 µM | 360,000 tested, 1.2% active;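 note: 0% = DMSO wells and 100% = wells lacking the enzyme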
RecA splice inh: inhibitors of M. tuberculosis RecA intein splicing; cell-free RecA intein splicing, fluorescence; inhibition, % (test concentration not listed); 290,000 tested, 0.75% active; AID 2221; in the data active = inhibition above about 30%; inconclusive = no clear call, values can overlap the other calls;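 note: 0% = vehicle wells and 100% = reference inhibitor control wells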
Active calls of the source: *; u = inconclusive; x = not tested or not shown; + = active, no number. Cut-off read from the data, not from the text of the source, unless noted: active = inhibition above about 30%; inactive = the rest.

SMILES	Mtb betalactam	Mtb FBA inh	CCHFV vOTU inh	GDH-TPI inh	RecA splice inh
Cc1ccc(-c2cc(C(=O)NN=Cc3ccccc3OCC(=O)O)[nH]n2)cc1	x	x	6	x	x
O=C(N=c1nc2ccccn2s1)c1ccccc1	5	2	-3	32*	4
O=C(O)COc1ccccc1/C=N/NC(=O)c1cc(-c2ccc(F)cc2)nc2ccccc12	-2	5	8	51*	3
CC(=O)c1ccc(NS(=O)(=O)Cc2ccccc2)cc1	-2	1	10	35*	2
CCOC(=O)CC[C@@H]1CC[C@]2(CCCN(Cc3nccn3C)C2)O1	x	x	-4	x	x
Cc1ccccc1CN1CCCCC(NC(=O)Nc2cccc([N+](=O)[O-])c2)C1=O (configuration not stated)	x	x	0	x	x
O=C(N1CCOCC1)N1CC[C@H]2[C@H](CCCN2Cc2cc(F)cc(F)c2)C1	x	x	8	x	x
CCOC(=O)[C@]12CCCCC/C=C\1N(CCc1ccc(Cl)cc1)C(=O)[C@H]2CC(=O)NCCC(C)C	x	x	18	x	x
Cc1ccc2c(c1)N(CCCC(=O)NCc1ccc(F)cc1)C(=O)CO2	x	x	-5	x	x
COc1cc(NC(=O)/C=C/c2ccccc2)c(C(=O)O)cc1OC	-6	-7	5	44*	-2
COC(=O)[C@]12C[C@H](CC(=O)NCC3CCCCC3)C(=O)N(Cc3ccco3)C1=C[C@H](C(C)(C)C)O[C@@H]2C	x	x	24	x	x
COc1cc(/C=C(\C#N)c2nc3ccccc3[nH]2)ccc1Oc1ccc([N+](=O)[O-])cn1	20	3	-7	32*	-2
O=C(NC1CCCCN(Cc2ccc(Cl)cc2)C1=O)c1cccc(C(F)(F)F)c1 (configuration not stated)	x	x	21	x	x
CC1=C(C)/C(=N\OS(=O)(=O)c2ccccc2)C=CC1=O	100	2	x	10	41*
CCCn1nnc(NC(=S)NC(=O)c2ccc(-c3ccc(Br)cc3)o2)n1	97	4	-13	35*	-4
COC(=O)c1ccccc1Sc1ncnc2onc(C)c12	99	0	0	-3	46*
Cc1cc(C(=O)N/N=C/c2cccnc2)c2ccccc2n1	-10	-5	11	-10	x
CNC(=S)N/N=C/c1c(C(=O)OC)cnn1-c1ccc(F)cc1F	4	-2	4	46*	0
O=C1CC(C(=O)Nc2ccc(Br)cc2)S/C(=N\N=C\c2ccco2)N1 (configuration not stated)	7	0	17	52*	1
COc1ccc(C2CC(c3ccccc3O)=NN2c2ccccc2)cc1 (configuration not stated)	-5	4	-7	6	-27
CCOC(=O)Nc1ccc2c(CN3C(=O)NC4(CCCC4)C3=O)cc(=O)oc2c1	x	+	-183	23	x
COC(=O)[C@]12C[C@H](CC(=O)N3CCCC3)C(=O)N(Cc3ccc(Cl)cc3Cl)C1=C[C@H](C1CCCC1)O[C@@H]2C	x	x	-1	x	x
O=C(N/N=C/c1ccc(O)cc1O)C(=O)N/N=C/c1ccc(O)cc1O	3	-3	8	41*	-5
O=C(N/N=C1\CCS(=O)(=O)c2ccc(F)cc21)c1ccc(O)cc1	-3	1	5	46*	3
COc1ccc(OCC(O)CN2CCC(CN3C(=O)c4cccc5cccc(c45)C3=O)CC2)cc1 (configuration not stated)	68	23	2	45*	0
SMILES	Mtb betalactam	Mtb FBA inh	CCHFV vOTU inh	GDH-TPI inh	RecA splice inh
COC(=O)[C@]12C[C@H](CC(=O)NCCc3ccccc3OC)C(=O)N(CCc3ccc(OC)c(OC)c3)C1=C[C@H](C(C)C)O[C@@H]2C1CC1	x	x	14	x	x
COc1ccccc1Oc1c(C)oc2c(CN(C)C)c(O)ccc2c1=O	-2	+	-281	23	-4
CC(C)c1ccc(N=Nc2c(O)[nH]c(=O)[nH]c2=O)cc1	-2	0	-11	8	-2
Cc1ccc(SCc2c(C(=O)N/N=C/c3ccc(C)o3)nnn2-c2nonc2N)cc1	x	2	28	39*	x
Cc1cc(F)ccc1S(=O)(=O)N(C(=O)c1ccncc1)c1ccc(OC(=O)c2ccncc2)cc1	-6	0	7	-3	31*
COc1cc(/C=N/n2c(-c3cc(-c4ccccc4)n[nH]3)n[nH]c2=S)ccc1OCc1ccccc1	x	x	26	x	x
Cc1ccc(S(=O)(=O)NCCCc2ccc3c(c2)[C@]2(CCC[C@@H](OCc4ccccc4)[C@@H]2NC(=O)CCc2ccccc2)C(=O)N3Cc2ccccc2)cc1	x	x	5	x	x
O=C(CC(=O)NC1CCCCC1)N/N=C/c1cccc2ccccc12	-22	1	23	31*	-2
COc1cccc(/C=C2\CC3(OC(=O)C(C)(C)C)CCCN2C3)c1 (configuration not stated)	x	x	4	x	x
CCN(CC)c1ccc(/C=N/n2c(-c3ccccc3Br)n[nH]c2=S)cc1	-13	3	16	38*	-2
COc1cccc([C@@H]2NC(=O)C/C=C/[C@H](C)[C@H](c3cccc(OC)c3)NC(=O)C/C=C/[C@@H]2C)c1	x	x	1	x	x
O=[N+]([O-])c1ccc(NN=Cc2ccco2)nc1	x	-13	3	33*	x
O=C(CSc1ncnc2c1nnn2Cc1ccccc1F)N1CCN(c2ccccc2)CC1	x	0	2	1	43*
CCOC(=O)c1c(CCl)nc2ccccc2c1-c1ccccc1	97	24	10	3	41*
NC(=O)c1cc2ccc(O)cc2oc1=NCc1ccccc1	97	+	-349	15	-434
O=C(O)CCC(=O)N1CCN(c2ccc(C(=O)c3ccc(F)cc3)cc2)CC1	0	-1	18	38*	-4
COc1cccc(-c2cc(-c3cccnc3)nc(N)c2C#N)c1	-5	127*	-170	12	-3
O=C(N/N=C/c1cccs1)c1c[nH]c2ccccc12	2	1	0	38*	0
CCCCNC(=O)C[C@H]1C[C@@]2(C(=O)OC)C(=C[C@H](COCc3ccccc3)O[C@@H]2C)N(Cc2cccc3ccccc23)C1=O	x	x	4	x	x
Cc1ccc2c(c1)C1CS(=O)(=O)N(C3CCCC3)CN1C2 (configuration not stated)	x	x	-7	x	x
Cc1ccc(S(=O)(=O)Nc2ccc(Nc3nccn4c(-c5ccc6ccccc6c5)cnc34)cc2)cc1	x	11	4	32*	x
O=C(Nc1c(-c2ccc(F)cc2)nc2ncccn12)c1ccc(F)cc1	x	x	-21	x	x
CCC1(C)Cc2ccccc2-c2nc(NCCO)n(-c3ccc(C)cc3)c(=O)c21 (configuration not stated)	6	163*	-145	17	4
O=c1[nH]c(=S)c2c(n1-c1ccccc1)CCC2	-3	-2	5	35*	3
CC(C)N1Cc2nnn(Cc3ccccc3)c2-c2cc(F)ccc2S1(=O)=O	x	x	3	x	x
Cc1ccc(/C=N/Nc2cn[nH]c(=O)n2)o1	7	-3	4	33*	-3
CC(C)(C)c1ccc2c(c1)OC(C(=O)N/N=C\c1ccccn1)CO2 (configuration not stated)	-6	-1	-4	9	-1
C[C@H](NC(=O)c1nc[nH]c1C(=O)N[C@@H](CCCCN)C(=O)OC(C)(C)C)C(=O)OCc1ccccc1	-5	-1	-3	-12	x
COc1cc(NC(=O)Nc2cccc(Cl)c2)c(C(=O)O)cc1OC	2	146*	-10	14	0
COc1ccc(S[C@]2(C(=O)N3CCCC3)CC(=O)N(c3ccc4c(ccn4C)c3)[C@@H]2c2ccc(OC)cc2)cc1	x	x	4	x	x
